Assay results taken from PubChem BioAssay (NCATS).
Records with an inconclusive call do not appear. Calls of active or inactive are those of the source. Unless noted, the call rests on the fitted dose curve; in most records, active means well fitted curve in the direction sought with a large enough effect; inconclusive means small, poorly fitted or top-dose-only effect, or another doubt; inactive means no such curve, though single readings can be large; an effect the other way counts as inactive or inconclusive.

Legend:
[1] = AP1 Signaling Pathway (AID 357; active means well fitted curve in either direction with a large enough effect, not every such curve was filed as active;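 further: ME-180 reporter cells stimulated with EGF at its EC50 level; on the % scale 0 is the no-effect control and ±100 the full control effect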); settings: ME-180 AP-1-bla reporter, EGF-induced, beta-lactamase ratio, 5 h; at 17.2 µM (top of the series) unless noted
Outline: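 AP-1-bla ME-180 cells, Opti-MEM + 0.5% dialyzed FBS, plated overnight 37 °C. Cpd titration + EC50 EGF, 5 h 37 °C. CCF4 2.5 h RT; ex 405, em 460/530 ratio → %activity, AC50.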

[2] = biological target: Cytochrome P450 1A2 (Homo sapiens) (UniProt P05177); assay: p450-cyp1a2 (AID 410; calls by dose curve; further: potency means the concentration at half of the fitted maximal effect;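 on activity change, negative = inhibition: -100% = full effect of reference inhibitor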)
Cytochrome P450 1A2 (Homo sapiens), sequence (P05177 whole entry, looked up): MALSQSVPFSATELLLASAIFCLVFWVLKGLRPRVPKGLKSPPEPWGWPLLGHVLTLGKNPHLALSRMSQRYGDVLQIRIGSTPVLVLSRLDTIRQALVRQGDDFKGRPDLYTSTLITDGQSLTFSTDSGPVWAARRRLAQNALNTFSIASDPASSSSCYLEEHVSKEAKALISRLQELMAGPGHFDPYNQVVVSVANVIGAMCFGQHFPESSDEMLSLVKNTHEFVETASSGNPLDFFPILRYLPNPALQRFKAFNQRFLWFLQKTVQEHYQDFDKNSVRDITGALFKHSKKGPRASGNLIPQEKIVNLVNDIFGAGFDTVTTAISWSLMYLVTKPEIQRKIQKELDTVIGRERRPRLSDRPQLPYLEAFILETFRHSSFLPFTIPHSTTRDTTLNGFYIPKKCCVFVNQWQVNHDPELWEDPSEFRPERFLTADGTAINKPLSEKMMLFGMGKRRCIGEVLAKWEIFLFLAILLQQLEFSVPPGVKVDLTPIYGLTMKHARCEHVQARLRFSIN
Outline: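 20nM CYP1A2 with 100uM Luciferin-ME (at Km) in 100mM KPO4; compound preincubated 10 min, NADPH regeneration added, 60 min at room temperature. Luciferin quantified by luminescence after detection reagent; normalized to 57 uM furafylline.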

[3] = Stat Signaling Pathway (AID 446; active means well fitted curve in either direction with a large enough effect, not every such curve was filed as active;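 further: ME-180 cervical cancer cells given 40 pM IL-6 alongside compound; SIE-controlled beta-lactamase reporter measured as 460/530 nm FRET emission ratio; on the % scale 0 is the no-effect control and ±100 the full control effect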); settings: ME-180 SIE beta-lactamase reporter, IL-6 stimulated, 5 h; at 17.2 µM (top of the series) unless noted
Outline: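 Reporter line: ME-180 cervical carcinoma, SIE-beta-lactamase. Treatment: compound with 40 pM IL-6, 5 hrs, 37 C, in low-serum OPTI-MEM with 10 mM HEPES pH 7.3. Detection: 460/530 nm fluorescence.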

[4] = biological target: Glucocorticoid receptor (Homo sapiens) (UniProt P04150); assay: GR-GFP Redistribution (AID 450;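 active means compounds whose dose series gives a full or clear partial fitted curve of increased nuclear translocation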; further: potency means the concentration at half of the fitted maximal effect)
Glucocorticoid receptor (Homo sapiens), sequence (P04150 whole entry, looked up, the tested form may be a part): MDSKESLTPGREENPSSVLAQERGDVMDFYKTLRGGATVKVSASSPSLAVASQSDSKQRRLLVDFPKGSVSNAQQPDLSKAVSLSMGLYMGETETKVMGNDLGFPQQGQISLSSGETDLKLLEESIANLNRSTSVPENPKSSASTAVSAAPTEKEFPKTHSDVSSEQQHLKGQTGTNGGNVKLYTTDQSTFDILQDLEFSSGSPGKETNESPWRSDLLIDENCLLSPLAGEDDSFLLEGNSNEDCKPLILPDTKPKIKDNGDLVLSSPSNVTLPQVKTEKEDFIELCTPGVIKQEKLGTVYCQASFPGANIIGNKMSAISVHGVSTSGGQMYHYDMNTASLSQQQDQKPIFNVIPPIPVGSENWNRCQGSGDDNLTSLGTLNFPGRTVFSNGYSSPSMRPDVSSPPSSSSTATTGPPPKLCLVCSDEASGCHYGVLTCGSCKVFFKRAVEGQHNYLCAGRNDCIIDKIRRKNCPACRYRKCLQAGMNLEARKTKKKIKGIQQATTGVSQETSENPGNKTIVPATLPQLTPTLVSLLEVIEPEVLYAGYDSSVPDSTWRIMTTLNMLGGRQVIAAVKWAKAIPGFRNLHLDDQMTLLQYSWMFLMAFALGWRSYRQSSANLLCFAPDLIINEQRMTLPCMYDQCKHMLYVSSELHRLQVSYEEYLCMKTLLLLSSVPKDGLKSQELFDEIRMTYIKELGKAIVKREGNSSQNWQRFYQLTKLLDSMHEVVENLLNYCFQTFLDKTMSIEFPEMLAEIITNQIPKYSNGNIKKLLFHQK

[5] = biological target: Glucocorticoid receptor (Homo sapiens) (UniProt P04150); assay: GR-EFC Redistribution (AID 451; calls by dose curve; further: potency means the concentration at half of the fitted maximal effect); settings: CHO-K1 GR-EFC translocation, beta-gal luminescence, 2 h
Outline: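 CHO-K1 cells stably expressing nuclear-localized β-gal enzyme acceptor and GR fused C-terminally to the enzyme donor fragment; ligand-driven nuclear translocation restores β-gal by complementation. Compounds titrated up to 46 uM final, 2 h at 37 °C; luminescence read.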

[6] = biological target: Mitogen-activated protein kinase 10 (Mus musculus) (UniProt Q61831); assay: JNK3 AlphaScreen Assay (AID 530; active means well fitted curve in either direction with a large enough effect, not every such curve was filed as active;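 further: kinase came from lysate of stimulated human HepG2 cells; signal reports phosphorylation of biotinylated GST-cJun 1-79 at Ser73 with 10 µM ATP; on the % scale 0 is the no-effect control and ±100 the full control effect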)
Outline: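 Inhibitors reduce antibody binding to phosphorylated biotin-cJun, lowering AlphaScreen luminescence. Lysates from HepG2 cells pre-activated by IL-1beta plus TNF-alpha supplied JNK3; compounds were titrated.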

[7] = biological target: 3',5'-cyclic-AMP phosphodiesterase 4B (Homo sapiens) (UniProt Q07343); assay: qHTS Assay for Inhibitors of PDE-IV (AID 607; active means well fitted activation curve with a large enough effect in the main read-out, with a control signal flat, not every such curve was filed as active; further: % of control where 0% means no effect)
3',5'-cyclic-AMP phosphodiesterase 4B (Homo sapiens), sequence (Q07343 whole entry, looked up): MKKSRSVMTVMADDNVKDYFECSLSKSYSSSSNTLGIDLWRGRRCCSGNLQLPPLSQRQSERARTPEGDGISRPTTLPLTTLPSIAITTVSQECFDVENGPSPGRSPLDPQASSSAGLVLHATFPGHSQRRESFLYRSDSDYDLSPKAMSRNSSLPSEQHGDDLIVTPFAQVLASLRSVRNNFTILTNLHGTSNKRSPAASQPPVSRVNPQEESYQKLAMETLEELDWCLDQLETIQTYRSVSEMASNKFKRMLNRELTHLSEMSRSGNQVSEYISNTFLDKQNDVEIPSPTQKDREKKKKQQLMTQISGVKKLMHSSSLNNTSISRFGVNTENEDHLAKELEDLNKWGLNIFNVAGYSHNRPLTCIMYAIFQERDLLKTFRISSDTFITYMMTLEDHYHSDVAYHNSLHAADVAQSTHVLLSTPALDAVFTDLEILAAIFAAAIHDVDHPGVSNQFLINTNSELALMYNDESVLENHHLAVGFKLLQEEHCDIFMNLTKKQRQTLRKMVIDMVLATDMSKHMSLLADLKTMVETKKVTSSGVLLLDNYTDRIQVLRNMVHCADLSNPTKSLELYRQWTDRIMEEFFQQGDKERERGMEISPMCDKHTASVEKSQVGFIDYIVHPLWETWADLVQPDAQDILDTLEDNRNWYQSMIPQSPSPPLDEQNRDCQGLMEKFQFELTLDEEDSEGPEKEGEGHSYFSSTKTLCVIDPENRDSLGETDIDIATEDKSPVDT
Outline: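 Cell-based read-out of cAMP via a modified cyclic nucleotide-gated channel and membrane potential dye (535/590 nm) in HEK293 cells expressing PDE4 endogenously. Compounds tested up to 22.9 uM final; 100 uM RO 20-1724 reference.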

[8] = biological target: Guanine nucleotide-binding protein G(i) subunit alpha-1 (Homo sapiens) (UniProt P63096); assay: qHTS Assay for Inhibitors of RGS12 GoLoco Motif Activity (Green Fluorophore) (AID 879);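 further: 0% = labeled peptide with Gαi1 and full inhibition = labeled peptide alone without protein; negative values mean loss of peptide binding seen as reduced polarization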
Guanine nucleotide-binding protein G(i) subunit alpha-1 (Homo sapiens), sequence (P63096 whole entry, looked up): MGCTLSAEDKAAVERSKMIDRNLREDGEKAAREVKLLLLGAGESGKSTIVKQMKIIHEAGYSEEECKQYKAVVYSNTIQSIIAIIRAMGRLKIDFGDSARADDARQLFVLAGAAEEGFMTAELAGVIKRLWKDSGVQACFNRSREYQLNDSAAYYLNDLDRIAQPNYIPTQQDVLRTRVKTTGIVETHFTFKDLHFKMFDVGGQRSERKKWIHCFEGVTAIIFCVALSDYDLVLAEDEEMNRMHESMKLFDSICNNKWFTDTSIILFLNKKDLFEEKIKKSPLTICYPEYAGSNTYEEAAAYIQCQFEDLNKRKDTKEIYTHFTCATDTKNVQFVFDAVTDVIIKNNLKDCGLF
Outline: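 Fluorescence polarization assay: 50 nM Gαi1 with 10 nM FITC-labeled RGS12 GoLoco peptide in 10 mM Tris pH 7.5, 150 mM NaCl, 0.1 mM GDP, 0.05% NP40, 10 min at room temperature with compound.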

[9] = qHTS Assay for Identification of Small Molecule Antagonists for NFkB Signaling Pathway (AID 895; active means well fitted inhibition curve with a large enough effect in the signal ratio, with a control signal flat, not every such curve was filed as active; the % refers to the signal ratio; further: potency means the concentration at half of the fitted maximal effect)
Outline: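 NFkB-bla ME-180 cervical carcinoma cells with beta-lactamase reporter under NFkB response element; compounds added, then TNF alpha at 10 pM final (EC50), 5 h at 37 C. LiveBLAzer substrate 2 h, room temperature; emission 460/530 nm at 405 nm excitation.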

[10] = qHTS Assay for Identification of Small Molecule Agonists for Thrombopoietin (TPO) Signaling Pathway (AID 917); further: on the % scale 0 is the no-effect control and ±100 the full control effect
Outline: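 We measured Glycoprotein IIb promoter–luciferase output in IL-3-starved Ba/F3 murine cells expressing the human TPO receptor after 24 hrs at 37 C with compounds and 26 pM TPO.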

[11] = biological target: Muscarinic acetylcholine receptor M1 (Rattus norvegicus) (UniProt P08482); assay: qHTS Assay for Antagonists of Acetylcholine Muscarinic M1 Receptor: Measurement of IP-One Response (AID 944); further: nearly all actives have a fitted effect of over 75% in size; further: potency means the concentration at half of the fitted maximal effect
Muscarinic acetylcholine receptor M1 (Rattus norvegicus), sequence (P08482 whole entry, looked up): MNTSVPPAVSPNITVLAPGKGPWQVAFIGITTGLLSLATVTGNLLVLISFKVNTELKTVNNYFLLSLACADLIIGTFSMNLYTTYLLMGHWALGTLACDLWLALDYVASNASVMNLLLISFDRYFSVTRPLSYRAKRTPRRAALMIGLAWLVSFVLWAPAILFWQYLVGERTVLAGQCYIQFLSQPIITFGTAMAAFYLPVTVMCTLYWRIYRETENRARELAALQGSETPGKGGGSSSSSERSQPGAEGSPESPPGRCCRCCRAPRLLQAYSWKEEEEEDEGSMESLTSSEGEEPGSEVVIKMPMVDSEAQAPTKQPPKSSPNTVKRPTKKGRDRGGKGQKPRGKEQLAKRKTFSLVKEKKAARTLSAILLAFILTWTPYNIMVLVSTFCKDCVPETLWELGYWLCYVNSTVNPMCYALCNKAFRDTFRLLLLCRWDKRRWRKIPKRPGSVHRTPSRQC
Outline: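 CHO cells stably expressing rat M1, pretreated 10 min with compound, then stimulated 30 min with carbachol at EC80 (200 nM) in LiCl-containing buffer pH 7.4; IP1 accumulation read by HTRF competition (665/620 nm).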

[12] = biological target: Pyruvate kinase (Leishmania mexicana) (UniProt Q27686); assay: qHTS Validation Assay for Inhibitors of Leishmania Mexicana Pyruvate Kinase (AID 945);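 further: 0% = DMSO only neutral control wells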
Pyruvate kinase (Leishmania mexicana), sequence (Q27686 2-499 E452W): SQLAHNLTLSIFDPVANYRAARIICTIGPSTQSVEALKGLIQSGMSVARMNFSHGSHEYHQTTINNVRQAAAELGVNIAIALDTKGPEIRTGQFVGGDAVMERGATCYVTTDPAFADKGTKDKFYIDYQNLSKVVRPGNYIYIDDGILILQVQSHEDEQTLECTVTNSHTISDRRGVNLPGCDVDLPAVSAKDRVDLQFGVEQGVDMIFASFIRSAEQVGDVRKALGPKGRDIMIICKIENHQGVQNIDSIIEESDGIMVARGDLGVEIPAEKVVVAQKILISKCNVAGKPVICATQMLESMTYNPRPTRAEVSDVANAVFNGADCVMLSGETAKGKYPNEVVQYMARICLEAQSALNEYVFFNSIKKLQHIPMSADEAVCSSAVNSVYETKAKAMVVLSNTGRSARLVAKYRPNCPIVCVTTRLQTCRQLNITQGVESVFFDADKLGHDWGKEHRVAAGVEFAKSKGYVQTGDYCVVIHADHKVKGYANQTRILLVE
Outline: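 Compounds are tested as eight-point concentration series. Reactions contain 0.2 nM LmPYK E451W, 0.5 mM PEP, 0.1 mM ADP, 7 mM MgCl2 and 50 mM KCl at pH 7.2, run 1 h at room temperature, then read by PKLight luminescence.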

[13] = biological target: Pyruvate kinase PKM (Homo sapiens) (UniProt P14618); assay: qHTS Assay for Activators of Human Muscle Pyruvate Kinase (AID 954; active means well fitted curve in the direction sought with a large enough effect, not every such curve was filed as active;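 further: 0% = uninhibited enzyme and -100% = no enzyme or full thiadiazolimine inhibition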)
Pyruvate kinase PKM (Homo sapiens), sequence (P14618 whole entry, looked up): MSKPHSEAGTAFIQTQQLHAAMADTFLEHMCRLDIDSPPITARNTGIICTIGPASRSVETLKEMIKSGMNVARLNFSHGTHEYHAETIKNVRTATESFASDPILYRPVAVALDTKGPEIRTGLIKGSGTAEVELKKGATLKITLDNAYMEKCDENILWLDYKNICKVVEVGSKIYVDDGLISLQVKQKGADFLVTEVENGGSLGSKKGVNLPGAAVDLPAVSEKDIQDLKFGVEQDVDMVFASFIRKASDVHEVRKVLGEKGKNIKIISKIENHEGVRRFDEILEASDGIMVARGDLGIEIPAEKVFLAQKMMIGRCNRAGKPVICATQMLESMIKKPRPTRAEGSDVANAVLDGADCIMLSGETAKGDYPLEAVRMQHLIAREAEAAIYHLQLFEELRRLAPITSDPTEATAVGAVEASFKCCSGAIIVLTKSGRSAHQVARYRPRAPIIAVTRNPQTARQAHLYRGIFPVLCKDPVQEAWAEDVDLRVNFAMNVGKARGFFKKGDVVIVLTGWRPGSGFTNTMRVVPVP
Outline: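 Human PKM2 activity is measured as ATP generation, detected by luciferase-coupled luminescence. The enzyme (0.1 nM) acts on 0.5 mM PEP and 0.1 mM ADP for 1 h at ambient temperature; data are normalized to uninhibited and full-inhibition wells.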

[14] = biological target: Alpha-galactosidase A (Homo sapiens) (UniProt P06280); assay: Counterscreen for Glucocerebrosidase Inhibitors: qHTS Assay for Human alpha-Galactosidase at pH 4.5 (AID 992); further: 0% is about no effect
Alpha-galactosidase A (Homo sapiens), sequence (P06280 whole entry, looked up): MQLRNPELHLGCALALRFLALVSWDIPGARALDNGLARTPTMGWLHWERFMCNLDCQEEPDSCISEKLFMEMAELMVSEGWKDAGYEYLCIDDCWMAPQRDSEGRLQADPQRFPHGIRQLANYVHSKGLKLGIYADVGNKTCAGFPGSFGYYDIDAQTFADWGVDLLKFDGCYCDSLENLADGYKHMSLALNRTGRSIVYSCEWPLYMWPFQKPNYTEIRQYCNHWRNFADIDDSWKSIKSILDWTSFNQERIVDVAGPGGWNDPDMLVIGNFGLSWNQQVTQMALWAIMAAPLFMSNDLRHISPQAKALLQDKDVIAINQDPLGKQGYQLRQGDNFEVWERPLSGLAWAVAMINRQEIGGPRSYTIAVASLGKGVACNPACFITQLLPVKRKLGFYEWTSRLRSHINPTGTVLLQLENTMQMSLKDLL
Outline: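 Quantitative HTS: compounds tested from 0.7 nM up to 77 uM against 2 nM enzyme with 80 uM 4-MU alpha-D-galactopyranoside. The 20 min room-temperature reaction is stopped with 1M NaOH/1M glycine, pH 10.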

[15] = biological target: alpha-glucosidase (Oryza sativa, rice) (UniProt Q653V4); assay: Counterscreen for Glucocerebrosidase Inhibitors: qHTS Assay for Rice alpha-Glucosidase at pH 5.0 (AID 997);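 further: 0% = full activity with enzyme and -100% = basal without enzyme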
Outline: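 Rice alpha-glucosidase (4 nM final) with 400 uM 4-methylumbelliferyl-alpha-D-glucopyranoside in citrate buffer pH 5.0, 20 min at room temperature, stopped at pH 10; fluorescence 365/440 nm, compounds 0.7 nM–77 uM, AC50 from Hill fits.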

[16] = NFAT Signaling Pathway (AID 444; active means well fitted curve in either direction with a large enough effect, not every such curve was filed as active); settings: Jurkat NFAT-bla M1, carbachol, beta-lactamase ratio, 5 h; at 17.2 µM (top of the series) unless noted
Outline: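 Jurkat cells carrying an NFAT-driven β-lactamase reporter and co-transfected muscarinic M1 receptor were treated with compound plus carbachol (1 uM final, an EC50 level) for 5 h at 37 °C. CCF4 loading followed for 1 h at RT; 460/530 nm ratio gave %activity.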

[17] = biological target: Cytochrome P450 3A4 (Homo sapiens) (UniProt P08684); assay: qHTS Assay for Activators of Cytochrome P450 3A4 (AID 885); further: nearly all actives have a fitted effect of over 65% in size
Cytochrome P450 3A4 (Homo sapiens), sequence (P08684 whole entry, looked up): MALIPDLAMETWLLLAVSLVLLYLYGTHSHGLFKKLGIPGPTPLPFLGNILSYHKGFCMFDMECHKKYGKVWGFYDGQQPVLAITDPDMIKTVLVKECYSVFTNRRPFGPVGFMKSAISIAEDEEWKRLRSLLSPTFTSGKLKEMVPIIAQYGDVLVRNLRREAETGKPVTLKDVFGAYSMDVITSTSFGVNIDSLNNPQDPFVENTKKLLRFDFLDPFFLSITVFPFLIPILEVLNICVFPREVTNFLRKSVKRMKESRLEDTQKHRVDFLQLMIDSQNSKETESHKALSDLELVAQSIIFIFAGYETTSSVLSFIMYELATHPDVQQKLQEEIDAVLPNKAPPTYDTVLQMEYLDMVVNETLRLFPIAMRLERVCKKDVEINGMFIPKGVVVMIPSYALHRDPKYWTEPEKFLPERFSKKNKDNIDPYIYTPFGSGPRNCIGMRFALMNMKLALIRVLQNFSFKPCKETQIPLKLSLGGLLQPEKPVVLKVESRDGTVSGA
Outline: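 Signal was normalized against complete inhibition by 57 uM ketoconazole. The reaction used 20nM CYP3A4 with 25uM Luciferin-PPXE, 10-min compound preincubation and a 60-min NADPH-supported step at RT.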

[18] = biological target: Muscarinic acetylcholine receptor M1 (Rattus norvegicus) (UniProt P08482); assay: qHTS Assay for Antagonists of Acetylcholine Muscarinic M1 Receptor: Kinetic Measurement of Intracellular Calcium Response (AID 943); further: potency means the concentration at half of the fitted maximal effect; nearly all actives have a fitted effect of over 75% in size
Outline: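 CHO cells expressing rat M1 receptor, Fluo-4 loaded, preincubated 10 min with compound, then stimulated with EC80 carbachol (100 nM final). Kinetic calcium fluorescence over 4 min; response taken as peak over basal signal.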

C[C@@]12CCC(=O)C=C1CC[C@@H]1[C@@H]2[C@H](O)C[C@]2(C)[C@@H]1CC[C@]2(O)C(=O)COC(=O)CCC(=O)O
inactive: activity change, negative = inhibition [1] -0.329% [at 38 µM] | Potency [2] | activity, negative = inhibition [3] -14.6% [at 38 µM] | Potency [6] | Potency [7] | outcome [8] | Potency [10] | Potency [11] | Potency [12] | outcome [13] | outcome [14] | outcome [15]
active: Potency [4] 0.112 µM | Potency [5] 1.12 µM | Potency [9] 0.224 µM

Fc1ccccc1/C=N/n1cnnc1
inactive: activity change, negative = inhibition [1] 3.64% | activity change, negative = inhibition [16] 1.1% | activity, negative = inhibition [3] 2.69%

CCOC(=O)CCCCC(=O)NC(CO)C(=O)NC (stereo unspecified)
inactive: activity change, negative = inhibition [1] 13.2% | activity change, negative = inhibition [16] 6.3% | activity, negative = inhibition [3] 8.86%

CC1CCN(CC[C@@H]2CCCN2S(=O)(=O)c2cccc(O)c2)CC1
active: Potency [18] 14.1 µM | Potency [11] 14.1 µM
inactive: activity change, negative = inhibition [1] 2.33% [at 38 µM] | Potency [2] | activity, negative = inhibition [3] -6.42% [at 38 µM] | Potency [4] > 46 µM | Potency [5] > 46 µM | Potency [7] | outcome [8] | Potency [17] | Potency [10] | Potency [12] | outcome [13] | outcome [14] | outcome [15]

Cc1ccc(N2C(=O)C3ON(c4ccccc4)C(c4ccncc4)C3C2=O)cc1 (stereo unspecified)
inactive: activity change, negative = inhibition [1] 5.13% | activity change, negative = inhibition [16] 9.45% | activity, negative = inhibition [3] -10.5%

CCOC(=O)CC1=C(C(=O)OCC)C(c2ccc(OC)c(OC)c2)C(C#N)=C(N)O1 (stereo unspecified)
inactive: activity change, negative = inhibition [1] 1.15% | activity change, negative = inhibition [16] -21.5% | activity, negative = inhibition [3] 5.77%

COc1cccc2c1[C@@H]1CN(CCCCn3c(=O)[nH]c4c(sc5ncc(-c6ccccc6)nc54)c3=O)C[C@H]1CO2
active: Potency [2] 31.6 µM | Potency [18] 11.2 µM
inactive: activity change, negative = inhibition [1] 4.55% [at 38 µM] | activity, negative = inhibition [3] 22.8% [at 38 µM] | Potency [4] > 46 µM | Potency [5] > 46 µM | Potency [7] | outcome [8] | Potency [17] | Potency [11] | Potency [12] | outcome [13] | outcome [14] | outcome [15]
